The values below come from PubChem BioAssay.

A short description of test [1]: growth inhibition of DIPG glioma cells, dose response, cell-based, SU-DIPG-XVII, MIPE5.0, CellTiter-Glo, qHTS (AID 1347060; cut-off not given, nearly all actives have AC50 up to about 26 µM;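 on AC50: cells exposed to compound for 48 hours before viability readout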). The following applies: SU-DIPG-XVII viability, CellTiter-Glo ATP luminescence. Background: ATP-based viability assays read luminescence as a measure of living cells.
Test [2] can be described thus: growth inhibition of DIPG glioma cells, dose response, cell-based, SU-DIPG-XIII, MIPE4.0, CellTiter-Glo, qHTS (AID 1347061; cut-off not given, nearly all actives have AC50 up to about 37 µM;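 further: cells exposed to compound for 48 hours before readout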). Particulars: SU-DIPG-XIII viability, CellTiter-Glo ATP luminescence.
Test [3] in a line: growth inhibition of DIPG glioma cells, dose response, cell-based, JHH-DIPG-1, MIPE4.0, CellTiter-Glo, qHTS (AID 1347062; cut-off not given, nearly all actives have AC50 up to about 27 µM;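 on AC50: cells exposed to compound for two days before readout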). Particulars: JHH-DIPG-1 viability, CellTiter-Glo ATP luminescence.
A short description of test [4]: growth inhibition of DIPG glioma cells, dose response, cell-based, SU-DIPG-IV, MIPE4.0, CellTiter-Glo, qHTS (AID 1347063; cut-off not given, nearly all actives have AC50 up to about 30 µM;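 further: compound exposure lasted 48 hours before the viability readout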). Particulars: SU-DIPG-IV viability, CellTiter-Glo ATP luminescence.
Test [5] is described as follows: viability loss in pontine glioma line – cell-based, SU-DIPG-XXV, MIPE5.0, CellTiter-Glo, qHTS, dose response (AID 1347065; cut-off not given, nearly all actives have AC50 up to about 26 µM;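 further: cells exposed to compound for 48 hours before ATP readout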). Particulars: CellTiter-Glo ATP luminescence.
Test [6] is described as follows: SU-DIPG-VI glioma cell viability, MIPE4.0 library, CellTiter-Glo luminescence, qHTS (AID 1347066; cut-off not given, nearly all actives have AC50 up to about 30 µM;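 further: cells exposed to compound for 48 hours before readout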). Particulars: CellTiter-Glo ATP luminescence.
Test [7] is described as follows: JHH-DIPG-1 glioma cell viability, MIPE5.0 library, CellTiter-Glo luminescence, qHTS (AID 1347067; cut-off not given, nearly all actives have AC50 up to about 26 µM;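 further: cells exposed to compound for 48 hours before readout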). Particulars: JHH-DIPG-1 glioma viability, CellTiter-Glo ATP luminescence.
A short description of test [8]: SU-DIPG-XXV glioma cell viability, MIPE5.0 library, qHTS (AID 1347068; cut-off not given, nearly all actives have IC50 up to about 30 µM;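 on IC50: cells exposed to compound for 48 hours before viability readout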). For orientation: Quantitative high-throughput screening tests each substance at several concentrations.
Test [9] is described as follows: modifiers of HSF1 nuclear foci, imaging, Selleck Cancer Library (AID 1347162; in the data active means plate-normalised HSF1 focus index below about 0.46). The following applies: human cells, at 10 µM; SSMD: measured here: HSF1 foci SSMD mean; cell count: measured here: cell number; plate-normalised HSF1 focus index: stronger effect = lower value.
Test [10] can be described thus: ovarian cancer cell viability with rucaparib, profiling panel, oncology-focused library, rucaparib conditional (AID 1508598). Particulars: patient-derived ovarian cancer cells, CellTiter-Glo viability, 144 h, stronger effect = lower value.
A short description of test [11]: sensitizers of A549 cells to miR-34 induction, primary screen, imaging, A549 dox-inducible miR-34, nuclei and caspase counts (AID 1347080;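 active means compounds whose cell count with miR-34 switched on is under 0.7 times the count with it off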). Particulars: A549 miR-34 inducible, Hoechst nuclei count, 48 h.
The nature of test [12]: survival rescue of mitochondrial mutant cells in low glucose, primary screen, MELAS cybrids, Rieske KO mouse fibroblasts, CellTiter-Glo (AID 1508586;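 active means mean z-score across replicates of 1.96 or higher in either the MELAS or the Rieske mutant cell line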;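 further: z relative to plate mean and SD of compound and empty wells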).

Each structure is given as a SMILES string. Several values for one entry are separate records, joined by “and”; a condition that tells them apart may be missing. Equal entries are not always repeated. Records with an inconclusive call do not appear. Activity calls are given as the source filed them.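 How the source made its calls, unless noted: active means normalized viability below 100% at a tested concentration; inactive means the rest.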

In the case of `C1Cc2[nH]nc(-c3nn[nH]n3)c2C1`, the result in test [1], in test [2], in test [3], in [4], in test [5] and in [6] was inactive. In addition, the call in test [7] and in test [8] was inactive.

A word on the AC50: it is the midpoint of the concentration-response curve, whichever way the signal moves. One may read the IC50 as the midpoint of a concentration-inhibition curve. As a reminder, the viability is a per cent measure of how many cells are alive, often set against a control. Take `Cc1ccc(C(=O)N(CCCN)[C@@H](c2oc3cc(Cl)ccc3c(=O)c2Cc2ccccc2)C(C)C)cc1`: the AC50 in [1] is 0.0332 µM (active); in test [3], 14.8 µM (active); in test [4], 29.6 µM (active); in [5] it was 0.0118 µM (active); in test [6], 8.33 µM (active); in [7], 1.66 µM (active). In addition, the call in test [2] was inactive. The IC50 in [8] is 0.0417 µM (active). In test [9], this molecule displayed an SSMD of 0.849. In [9], this molecule gave a cell count of 6430. Moreover, the plate-normalised HSF1 focus index in test [9] was 1.05 (inactive). The viability is 50.8% (active) in [10] (at 0.000305 µM, OCI-C5x cells, with rucaparib 10 µM, 100% = cells with rucaparib alone); 63.1% (active) in test [10] (at 0.000305 µM, OCI-C5x cells, without rucaparib); 62% (active) in [10] (at 0.000305 µM, OCI-P5x cells, with rucaparib 20 µM, 100% = cells with rucaparib alone); 22.5% (active) in test [10] (at 0.000305 µM, OCI-P5x cells, without rucaparib); 56.4% (active) in [10] (at 0.00122 µM, OCI-C5x cells, with rucaparib 10 µM, 100% = cells with rucaparib alone); 61.8% (active) in test [10] (at 0.00122 µM, OCI-C5x cells, without rucaparib). In addition, the viability is 50.3% (active) in test [10] (at 0.00122 µM, OCI-P5x cells, with rucaparib 20 µM, 100% = cells with rucaparib alone); 19.3% (active) in test [10] (at 0.00122 µM, OCI-P5x cells, without rucaparib); 54.9% (active) in test [10] (at 0.00488 µM, OCI-C5x cells, with rucaparib 10 µM, 100% = cells with rucaparib alone); 63.8% (active) in test [10] (at 0.00488 µM, OCI-C5x cells, without rucaparib); 58.3% (active) in [10] (at 0.00488 µM, OCI-P5x cells, with rucaparib 20 µM, 100% = cells with rucaparib alone); 18.4% (active) in test [10] (at 0.00488 µM, OCI-P5x cells, without rucaparib). The viability was 57.6% (active) in [10] (at 0.0195 µM, OCI-C5x cells, with rucaparib 10 µM, 100% = cells with rucaparib alone); 55.3% (active) in test [10] (at 0.0195 µM, OCI-C5x cells, without rucaparib); 55.3% (active) in [10] (at 0.0195 µM, OCI-P5x cells, with rucaparib 20 µM, 100% = cells with rucaparib alone); 19.7% (active) in test [10] (at 0.0195 µM, OCI-P5x cells, without rucaparib); 54.6% (active) in test [10] (at 0.0781 µM, OCI-C5x cells, with rucaparib 10 µM, 100% = cells with rucaparib alone); 50.1% (active) in test [10] (at 0.0781 µM, OCI-C5x cells, without rucaparib). In addition, the viability in [10] (at 0.0781 µM, OCI-P5x cells, with rucaparib 20 µM, 100% = cells with rucaparib alone) is 51.5% (active); in test [10] (at 0.0781 µM, OCI-P5x cells, without rucaparib), 20.3% (active); in test [10] (at 0.313 µM, OCI-C5x cells, with rucaparib 10 µM, 100% = cells with rucaparib alone), 54.9% (active); in test [10] (at 0.313 µM, OCI-C5x cells, without rucaparib) it was 50.6% (active); in test [10] (at 0.313 µM, OCI-P5x cells, with rucaparib 20 µM, 100% = cells with rucaparib alone), 55.7% (active); in test [10] (at 0.313 µM, OCI-P5x cells, without rucaparib), 19.2% (active). The viability in test [10] (at 1.25 µM, OCI-C5x cells, with rucaparib 10 µM, 100% = cells with rucaparib alone) was 49.2% (active); in test [10] (at 1.25 µM, OCI-C5x cells, without rucaparib), 49% (active); in test [10] (at 1.25 µM, OCI-P5x cells, with rucaparib 20 µM, 100% = cells with rucaparib alone), 48.4% (active); in test [10] (at 1.25 µM, OCI-P5x cells, without rucaparib), 17.8% (active); in test [10] (at 5 µM, OCI-C5x cells, with rucaparib 10 µM, 100% = cells with rucaparib alone) it was 4.98% (active); in [10] (at 5 µM, OCI-C5x cells, without rucaparib), 4.99% (active). Moreover, the viability in [10] (at 5 µM, OCI-P5x cells, with rucaparib 20 µM, 100% = cells with rucaparib alone) was 0.708% (active); in test [10] (at 5 µM, OCI-P5x cells, without rucaparib), 6.42% (active).

As to `COc1nc(-c2ccc3c(c2)OCO3)n(-c2ccc(NC(=O)CSc3ccccc3)cc2)n1`, the molecule was classed as inactive in test [1], in [2], in test [3], in [4], in test [5] and in [6]. Further, in test [8], the result was inactive. Also, the SSMD in test [9] came out at 0.993. The same molecule returned a cell count in test [9] of 6960. The plate-normalised HSF1 focus index in test [9] is 1.06 (inactive).

`CCNC(=O)CCC/C=C\C[C@@H]1[C@@H](/C=C/C(O)CCc2ccccc2)[C@@H](O)C[C@@H]1O` (stereo partly drawn): the outcome in [1], in test [2], in test [3], in [4], in test [5] and in test [6] was inactive. Moreover, the molecule was classed as inactive in test [7] and in [8].

Take `NC(=O)c1cccc(-c2cccc(OC(=O)NC3CCCCC3)c2)c1`: the call in test [1], in [2], in test [3], in [4], in [5] and in [6] was inactive. Moreover, the outcome in test [7] and in test [8] was inactive. In addition, the fold change in [11] (stronger effect = lower value, cell number ratio, induced over uninduced) is 1.39 (inactive) and 0.902 (inactive); in [11] (measured here: relative caspase fold change +Dox/-Dox), 1.45 and 0.843. Besides, the cell count is 5620 and 8620 in test [11] (measured here: total cells with miR-34 induction, stronger effect = lower value); 4040 and 9560 in test [11] (measured here: total cells without miR-34 induction). Moreover, the z-score in [12] (MELAS cybrid survival, CellTiter-Glo 48 h, stronger effect = higher value) was -0.288 (inactive); in test [12] (Rieske KO mouse fibroblast survival, CellTiter-Glo 72 h) it was -0.11.
